Drawing on the supplement of paper PMC4723716, this text covers viability index for 37 compounds.

± gives the uncertainty stated by the source. The full ranking holds about 9,900 compounds; the median of “viability index relative to DMSO control” is about 1, and the lowest 2% start at about 0.85. The entries come from a sample that favours the lowest values as a whole.

This test concerns Plasmodium falciparum NF54 stage V gametocytes. The experiment in a line: viability index relative to DMSO control (fraction); higher = less gametocyte killing. Particulars: 2.5 µM, incubation time: 72 h. The method in brief:
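Compound at 2.5 µM was incubated for 72 hr at 37°C under low oxygen with P. falciparum NF54 stage V gametocytes (0.75% gametocytemia, 1.25% hematocrit, 10 µl, serum-free screening medium) in 1,536-well plates. Staining used 3 µl of 2.5 µM MitoTracker Red CMXRos plus 0.13% saponin for one to two hours, and red particles of 20–70 µm2 were counted in one imaged field per well. Each viability index is that count relative to the plate mean of solvent-only wells.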

[1] abbreviates: library set: Broad Institute DOS.

Under setting [1], `O=C(Cc1ccncc1)N1CC[C@@H]2[C@H]1c1cc(-c3ccccc3F)ccc1N[C@@H]2CO` came in with a viability index of 1.03 ± 0.046.
As for `C[C@@H]1CN([C@@H](C)CO)C(=O)CCCn2cc(nn2)CO[C@@H]1CN(C)S(=O)(=O)c1cn(C)cn1`, the viability index under setting [1] is 1.07 ± 0.062.
In the case of `Cc1ccc(S(=O)(=O)N(C)C[C@@H]2Oc3cc(C#CC4CCCC4)ccc3S(=O)(=O)N([C@H](C)CO)C[C@@H]2C)cc1`, under setting [1], the viability index turned out to be 0.943 ± 0.17.
As for `Cc1ccccc1-c1ccc2c(c1)O[C@@H](CN(C)C(=O)Nc1ccc(C(F)(F)F)cc1)[C@@H](C)CN([C@@H](C)CO)S2(=O)=O`, the viability index under setting [1] is 0.838 ± 0.12.
For `COc1ccccc1-c1ccc2c(c1)[C@H]1[C@H](CCN1S(=O)(=O)c1ccc(C)cc1)[C@@H](CO)N2`, the viability index under setting [1] was determined as 0.811 ± 0.098.
For `COc1cccc(C#Cc2ccc([C@H]3[C@@H](C#N)N(C(=O)c4ccccn4)[C@@H]3CO)cc2)c1`, the viability index under setting [1] was 1.098 ± 0.009.
Under setting [1], `CC(C)CC#Cc1ccc([C@@H]2[C@H](CO)N3CCCCN(C(=O)Nc4ccccc4)C[C@@H]23)cc1` returned a viability index of 0.877 ± 0.053.
Same read-out and setting: as for `Cc1noc(C)c1NC(=O)N[C@H]1C=C[C@H](CC(=O)Nc2ccc(-c3ccccc3)cc2)O[C@H]1CO`, the figure is 1.0744 ± 0.00039; as for `COCC(=O)N1CC[C@@]2(CC1)CN(Cc1ccccc1Cl)[C@H](CO)c1[nH]c3cc(OC)ccc3c21`, 1.023 ± 0.0089; as for `CN(C)C(=O)c1cccc(-c2ccc([C@@H]3[C@H]4CN(C(=O)C5CCC5)CC(=O)N4[C@H]3CO)cc2)c1`, 0.9976 ± 0.0084.
On to `COCC(=O)N1CC(=O)N2[C@H](CO)[C@@H](c3ccc(-c4ccccc4F)cc3)[C@@H]2C1`, for which the viability index under setting [1] was determined as 1.07 ± 0.083.
Under setting [1], `O=C(C[C@@H]1CC[C@H]2NC[C@@H](O)COC[C@@H]2O1)NCc1ccc2c(c1)OCO2` registered a viability index of 1.07 ± 0.015.
The compound `N#Cc1ccc(-c2ccc([C@@H]3[C@@H]4CN(S(=O)(=O)Cc5ccccc5)C[C@H]3N4)cc2)cc1` registered a viability index under setting [1] of 0.976 ± 0.037.
In the case of `C[C@H]1CN([C@@H](C)CO)C(=O)c2ccccc2-c2ccccc2CO[C@H]1CN(C)C(=O)Nc1cccc(Cl)c1Cl`, under setting [1], the viability index amounted to 0.9208 ± 0.0078.
The same measure, in the same setting: as for `COCc1cn(CC[C@@H]2CC[C@H](NC(=O)Nc3c(C)noc3C)[C@H](CO)O2)nn1`, the figure is 0.951 ± 0.12; as for `C[C@@H]1CN([C@@H](C)CO)C(=O)c2cc(NC(=O)Nc3ccccc3)ccc2O[C@@H](C)CCCCO[C@H]1CN(C)C(=O)Nc1ccccc1`, 1.11 ± 0.13; as for `CCS(=O)(=O)N1CC[C@@]2(CC1)CN([C@H](CO)c1[nH]c3cc(OC)ccc3c21)S(=O)(=O)c1ccc(C)cc1`, 1 ± 0.046.
In the case of `C[C@@H]1CN([C@@H](C)CO)C(=O)c2cc(NC(=O)Nc3ccccc3)ccc2O[C@H]1CN(C)Cc1ccccc1`, under setting [1], the viability index worked out at 0.979 ± 0.015.
Take `COC(=O)C[C@H]1CC[C@H]2[C@@H](COc3ccc(NS(=O)(=O)c4ccc(C)cc4)cc3C(=O)N2C)O1`: the viability index under setting [1] came to 1.114 ± 0.0014.
The compound `O=C(Cc1cccnc1)N1CC(=O)N2[C@H](CO)[C@@H](c3ccc(C#CC4CCCCC4)cc3)[C@@H]2C1` returned a viability index under setting [1] of 1.07 ± 0.032.
`C[C@@H]1CN([C@@H](C)CO)C(=O)c2c(c3ccccc3n2C)-c2ccccc2CO[C@H]1CN(C)Cc1cccc(C(F)(F)F)c1`: the viability index under setting [1] was 0.932 ± 0.15.
Turning to `C[C@@H]1CN([C@H](C)CO)C(=O)c2ccccc2-c2ccccc2CO[C@@H]1CN(C)C(=O)Nc1cccc(Cl)c1Cl`, the viability index under setting [1] amounted to 0.894 ± 0.05.
`CO[C@H]1CN(C)C(=O)c2cc(NC(=O)Nc3cccc(Cl)c3)ccc2OC[C@H](C)N(C(=O)Nc2c(C)noc2C)C[C@H]1C`: under setting [1], the viability index came out at 0.7814 ± 0.0047.
The compound `COc1ccc(NC(=O)N(C)C[C@@H]2Oc3ccc(NC(=O)Nc4cccc5ccccc45)cc3CC(=O)N([C@@H](C)CO)C[C@H]2C)cc1` displayed a viability index under setting [1] of 1.03 ± 0.033.
The compound `O=C(Nc1ccc(F)cc1)N1CC(=O)N2[C@H](CO)[C@H](c3ccc(C#Cc4cccnc4)cc3)[C@H]2C1` yielded a viability index under setting [1] of 1.1 ± 0.086.
Under setting [1], `COc1ccc2c3c([C@H](CO)N(Cc4ccccc4Cl)C[C@]33CCN(CC3)C(=O)CC3CC3)n(C)c2c1` yielded a viability index of 0.922 ± 0.014.
Still for that read-out and setting: as for `CCCC#Cc1ccc2c(c1)O[C@H](CN(C)Cc1ccccn1)[C@H](C)CN([C@@H](C)CO)S2(=O)=O`, the figure is 0.847 ± 0.015; as for `COc1ccc2c3c([C@H](CO)N(C[C@]33CN(C3)C(=O)CC3CC3)C(=O)C3CCCC3)n(C)c2c1`, 0.897 ± 0.036; as for `COc1ccc2c3c([C@@H](CO)N(C)C[C@]33CCN(CC3)C(=O)c3ccc4OCOc4c3)n(C)c2c1`, 0.9516 ± 0.0011.
For `CCc1cnc(N2[C@H](C#N)[C@H](c3ccc(C#Cc4ccccc4F)cc3)[C@H]2CO)s1`, the viability index under setting [1] was found to be 0.8872 ± 0.0045.
`CCCNC(=O)N1CC(=O)N2[C@H](CO)[C@@H](c3ccc(C#Cc4cccc(OC)c4)cc3)[C@H]2C1` displayed a viability index under setting [1] of 0.936 ± 0.075.
Still for that read-out and setting: as for `C[C@@H]1CN([C@@H](C)CO)C(=O)c2ccccc2-c2ccccc2CO[C@H]1CN(C)C(=O)Nc1cccc(Cl)c1Cl`, the figure is 0.72 ± 0.16.
Take `C[C@@H]1CN([C@@H](C)CO)C(=O)c2cccc(NC(=O)c3nc4ccccc4s3)c2O[C@H]1CN(C)C(=O)Nc1ccc(C(F)(F)F)cc1`: the viability index (library set: Broad Institute Blood Stage) turned out to be 0.811 ± 0.058.
Under setting [1], `O=C(C[C@@H]1CC[C@H](NC(=O)C2CC2)[C@H](CO)O1)Nc1ccccc1` returned a viability index of 0.916 ± 0.036.
In turn, `Cc1noc(C)c1NC(=O)N(C)C[C@@H]1OCc2ccccc2-c2c(n(C)c3ccccc23)C(=O)N([C@@H](C)CO)C[C@H]1C` came in with a viability index under setting [1] of 1.02 ± 0.1.
As for `CC(C)NC(=O)Nc1ccc2c(c1)C(=O)N(C)[C@@H]1CC[C@H](CC(=O)NCc3ccc(F)cc3)O[C@@H]1CO2`, the viability index under setting [1] worked out at 1.11 ± 0.047.
Consider `Cc1ccc(S(=O)(=O)N2CC[C@@H]3[C@@H](CO)Nc4ccc(-c5cccc(C(=O)N(C)C)c5)cc4[C@@H]32)cc1`, for which the viability index under setting [1] amounted to 0.837 ± 0.012.
